Structures are written as SMILES. A number with no mark means an inactive call. The rule behind the calls is not given here.

For the experiment, the target named is Pantothenate synthetase (Mycobacterium tuberculosis (strain ATCC 25618 / H37Rv)) (UniProt P9WIL5). Description: Coupled enzyme confirmation of inhibitors against recombinant Mtb PanC (AID 375).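 Note: 0% = full reaction with vehicle and 100% = no enzyme background.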 To be noted: coupled enzyme assay; at 10 µM, hits give high values.
Chain of Pantothenate synthetase (Mycobacterium tuberculosis (strain ATCC 25618 / H37Rv)) (P9WIL5 whole entry, looked up): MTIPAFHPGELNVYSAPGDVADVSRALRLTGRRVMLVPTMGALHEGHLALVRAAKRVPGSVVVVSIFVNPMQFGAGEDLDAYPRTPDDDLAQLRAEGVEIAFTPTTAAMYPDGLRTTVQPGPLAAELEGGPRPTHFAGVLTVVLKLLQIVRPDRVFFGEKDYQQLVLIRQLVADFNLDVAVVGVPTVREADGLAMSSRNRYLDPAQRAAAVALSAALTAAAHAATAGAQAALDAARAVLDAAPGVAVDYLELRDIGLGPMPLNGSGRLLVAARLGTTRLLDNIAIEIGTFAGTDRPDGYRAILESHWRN
As for `CN(C)c1ccc(/C(=N\O)c2ccccc2)cc1`, the inhibition (usually how much of the control response was suppressed) was 0%.

As to `CCOC(=O)C1=C(C)N=C2SCCC(=O)N2C1c1cc(Br)ccc1OC` (stereo not given), the inhibition was 5%.

For the compound `COC(=O)c1ccccc1NC(=O)Cn1c(-c2nonc2N)nc2ccccc21`, the inhibition is 0%.

Turning to `CC(C)CCn1c(SCC#N)nc2c(sc3ccccc32)c1=O`, the inhibition was 2%.

For the compound `CN(C)C(=O)N1CCN(C(=O)c2ccco2)CC1`, the inhibition is 0%.

For `COC(=O)CN1C(=O)C(O)(CC(=O)c2ccc(C)cc2)c2cc(Br)ccc21` (stereo not given), the inhibition is 2%.

With `COCC(=O)N(Cc1ccc(OC)cc1)Cc1nc2ccccc2c(=O)[nH]1`, the inhibition is 0%.

`O=C(NCCCN1CCCC1=O)c1cncc(Br)c1`: the inhibition was 0%.

Consider `Cc1cc(C)c(-c2cc(C(=O)Nc3c(C)n(C)n(-c4ccccc4)c3=O)[nH]n2)c(O)c1`, for which the inhibition was 0%.

On to `Cc1ccc(C)c(S(=O)(=O)NCc2cccnc2)c1`, for which the inhibition is 7%.

Turning to `COCC(=O)Nc1sc2c(c1C(=O)OC)CCC(C)C2` (stereo not given), the inhibition was 6%.

On to `Cc1ccccc1Cn1nc(C)c(NC(=O)c2noc3c2CCc2ccccc2-3)c1C`, for which the inhibition was 0%.

In the case of `CC1C=CC(C)C(C(=O)O)C1C(=O)O` (stereo not given), the inhibition is 0%.

As to `Cc1cccc(NC(=O)CSc2nnc(-c3cc(C)n(-c4ccccc4)c3C)o2)c1C`, the inhibition was 0%.

In the case of `COC(=O)c1ccc2c(=O)n(NC(C)=O)c(=S)[nH]c2c1`, the inhibition is 0%.

Consider `CCCn1cnc2c(cnn2-c2ccc(F)cc2)c1=O`, for which the inhibition is 4%.

Consider `O=c1[nH]c(Nc2ccccc2)cc2ccccc12`, for which the inhibition was 0%.

Regarding `CC1(C)S[C@@H]2[C@H](NC(=O)[C@H](N)c3ccccc3)C(=O)N2[C@H]1C(=O)O`, the inhibition was 2%.

Turning to `CCOc1ccc(NC2c3ccccc3C(=O)N2Cc2ccco2)cc1` (stereo not given), the inhibition was 1%.

Turning to `COc1cc(OC)c(C(=O)Nc2ccc(N(C)C)cc2)cc1OC`, the inhibition is 4%.

Take `CCOC(=O)c1c(C)[nH]c(C(=O)COC(=O)c2ccc(F)c(S(=O)(=O)N3CCOCC3)c2)c1C`: the inhibition is 4%.

In the case of `COC(=O)c1ccc(NC(=O)CN2C(=O)CSC2=O)cc1`, the inhibition was 5%.

For the compound `COc1ccc(C(N)=O)cc1N`, the inhibition is 0%.

For `O=C(Nc1nc(-c2ccccn2)cs1)C1CC1`, the inhibition is 0%.

As for `CCn1c(CSc2nc(C)cc(C)n2)nnc1SCC(=O)Nc1ccccc1`, the inhibition is 5%.

As to `COc1ccccc1NC1=NC(c2ccc(Cl)cc2)N=C(N)N1` (stereo not given), the inhibition is 0%.

Consider `O=C(OCC(=O)N1CCCCCC1)c1cccs1`, for which the inhibition was 0%.

Turning to `Cc1ccc(S(=O)(=O)NCCCCC(NC(=O)OC(C)(C)C)C(=O)O)cc1` (stereo not given) (tested in a mixture with another compound), the inhibition was 0%.

Take `CCC1(CC)C(=O)C(C)(C)C(=O)OC1c1cccs1` (stereo not given): the inhibition was 0%.

As to `Cc1ccc(-c2ccc(=O)n(CCC(=O)NCCN3CCCCC3C)n2)cc1` (stereo not given), the inhibition was 0%.

Turning to `COc1cccc(N2CCN(CC(=O)c3c[nH]c4ccc(OC)cc34)CC2C)c1` (stereo not given), the inhibition was 2%.

With `CN(C)C=Nc1nonc1N`, the inhibition was 10%.

As to `COc1ccc(NC(=O)CSc2nnc(Cc3cccn3C)n2-c2ccc(F)cc2)cc1`, the inhibition was 0%.

With `Cc1ccccc1OCC(O)CN` (stereo not given), the inhibition was 0%.

With `CCOCC(=O)Nc1sc2c(c1C(=O)OCC)CCCC2`, the inhibition was 0%.

For the compound `CCOC(=O)CN1C(=O)C(=O)c2cccc(C)c21`, the inhibition was 0%.

Regarding `CCOC(=O)c1cc2c(=O)n3ccccc3nc2n(CC(C)C)c1=NC(=O)c1ccco1`, the inhibition is 0%.

As to `CC(=O)Nc1ccc(NC(=O)c2ccccc2F)cc1`, the inhibition is 0%.

In the case of `Cc1ccc(C(c2nnnn2CCC(C)C)N2CCN(C)CC2)cc1` (stereo not given), the inhibition was 2%.

For the compound `COc1ccc2c(c1)C(=NO)c1cc(OC)ccc1-2`, the inhibition was 0%.
